Results filed as inconclusive are left out. A number with no mark means an inactive call. Calls of active or inactive are those of the source. Calls follow the shape of the dose curve; as a rule, active = well fitted inhibition curve with a large enough effect; inconclusive = small, poorly fitted or top-dose-only effect; inactive = flat fitted curve, though single readings scatter.
The compounds below were run on CRL-7250 (assay: Cytotoxic Profiling of Annotated Libraries Using Quantitative High-Throughput Screening (AID 1296008; also: nearly all actives have a fitted effect of over 60% in size)). Details: Five cell lines viability, CellTiter-Glo ATP luminescence, 48-72 h; max response: hits give low values.
In short: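 Cells exposed to compounds for 48 or 72 hr at 37 degrees Celsius. Viability read as ATP-coupled luminescence with CellTiter-Glo after 10 min at room temperature.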
% is scaled to controls: 0 for no effect and ±100 for the full control effect; potency is read from the fitted curve at half-maximal effect.

Compound | max response | outcome | Potency
C=C1CC[C@H]2[C@@](C)(CCC(O)[C@@]2(C)CO)[C@@H]1CCC1=CCOC1=O (some centres undefined) | 0.497% | – | –
CC1CCCCN1S(=O)(=O)c1ccc(N2CCCC2=O)cc1 (centres undefined) | -8.63% | – | –
CC(C)c1ccc2c(c1)C(=O)CC1[C@@](C)(C(=O)O)CCC[C@]21C (some centres undefined) | 2.88% | – | –
C/C(=C\CCC1(C)C2CCC(C2)C1(C)O)C(=O)O (centres undefined) | – | inactive | –
COC(C(=O)N1Cc2[nH]nc(NC(=O)c3ccc(N4CCN(C)CC4)cc3)c2C1)c1ccccc1 (centres undefined) | – | – | 1840 nM (active)
COC(=O)C[C@H]1C(C)(C)[C@H](OC(C)=O)C2CC3=C4CC(=O)O[C@@H](c5ccoc5)[C@]4(C)CCC3[C@@]1(C)C2=O (some centres undefined) | 3.53% | – | –
CC(=O)O[C@@H]1[C@@H](O)[C@H](C)O[C@@H](O[C@H]2[C@@H]3C=CO[C@@H](O[C@@H]4O[C@H](CO)[C@@H](O)[C@H](O)[C@H]4O)[C@@H]3[C@@]3(CO)O[C@@H]23)[C@@H]1OC(=O)/C=C/c1ccccc1 | -1.26% | – | –
CC(C)C(=O)OC[C@H]1O[C@H](O[C@H]2O[C@H](CO)[C@@H](O)[C@H](O)[C@H]2O)[C@H](O)[C@@H](O)[C@@H]1O | -1.64% | – | –
C[C@@H]1C(=O)OC[C@H]2C(C(=O)O)=C[C@@H]3CC(C)(C)C[C@]312 | – | inactive | –
CC1COC2(OC3CC4C5CC(O[C@@H]6O[C@H](C)[C@@H](O[C@@H]7O[C@@H](C)[C@H](O)[C@@H](O)[C@H]7O)[C@H](O)[C@H]6O)C6CC(O)CCC6(C)C5CCC4(C)C3C2C)C(O)C1 (some centres undefined) | -20% | – | –
N#Cc1cc(F)cc(-c2nc(-c3ccccn3)no2)c1 | 1.54% | – | –
CC/C=C/CC1=C(CCCCC(CCC(=O)O)OC(C)=O)CCC1=O (centres undefined) | -18.8% | – | –
Cc1cc2c(c(=O)[nH]1)OC(C(O)CC(C)C)O2 (centres undefined) | -20.7% | – | –
CC(C)(O)C1CCC(C)(C2CCC3(C)C4CCC5C(C)(C(=O)OC6OC(CO)C(O)C(O)C6O)C(O)CC(O)C56CC46CCC23C)O1 (centres undefined) | – | inactive | –
C/C=C(\C)C(=O)O[C@H]1[C@@H](O[C@]2(COC(=O)CC(C)C)O[C@H](COC(=O)C(C)CC)[C@@H](OC(C)=O)[C@@H]2O)O[C@H](COC(C)=O)[C@@H](O)[C@@H]1O (some centres undefined) | 0.451% | – | –
C=C[C@H]1[C@H](O[C@@H]2O[C@H](CO)[C@@H](O)[C@H](O)[C@H]2O)OC=C(C(=O)OC)[C@H]1CC(=O)O | -13.3% | – | –
C/C=C1\[C@H](O[C@@H]2O[C@H](CO)[C@@H](O)[C@H](O)[C@H]2O)OC=C(C(=O)OC)[C@H]1CC(=O)OC[C@H]1O[C@@H](OCCc2ccc(O)cc2)[C@H](O)[C@@H](O)[C@@H]1O | -9.74% | – | –
C=CC1(C)C=C2C(=O)OC(=O)C3=C(CCCC3(C)C)C2(O)CC1 (centres undefined) | -0.556% | – | –
COc1ccc(N(C)c2nc(C)nc3ccccc23)cc1 | – | – | 10.3 nM (active)
Cc1cn(C2C=CC(CO)O2)c(=O)[nH]c1=O (centres undefined) | -8.63% | – | –

Compound | max response | outcome | Potency
CC1(C)CC[C@]2(C(=O)O[C@@H]3O[C@H](CO)[C@@H](O)[C@H](O)[C@H]3O)CC[C@]3(C)C(=CCC4[C@@]5(C)C[C@@H](O)[C@H](O)[C@@](C)(CO)C5CC[C@]43C)C2[C@@H]1O (some centres undefined) | 1.08% | – | –
C/C(=C\C=C\C(C)C1CCC2(C)C3CCC4C(C)(C)C(=O)CCC45CC35CCC12C)C(=O)O (centres undefined) | -5.15% | – | –
C=C1CC2C(C)(CCC(=O)O)C(C(C)(C)O)CCC2(C)C2C(=O)OC(C)(C(=O)OC)C(=O)C12C (centres undefined) | -2.01% | – | –
O=C(O)c1cccc(S(=O)(=O)N2CCc3ccccc3C2)c1 | 0.0752% | – | –
Cc1cccc(-c2[nH]c(Cc3cccc(C(N)=O)c3)nc2-c2ccc3nccnc3c2)n1 | 4.2% | – | –
CCOC(=O)c1cc(C#N)c(N2CCC(C(=O)NS(=O)(=O)Cc3ccccc3)CC2)nc1C | – | inactive | –
CC1=CC(=O)CC2C1(O)CCC(C)C21CC(c2ccoc2)OC1=O (centres undefined) | -9.3% | – | –
CC1CCC2(C=O)C(CO)=CCCC2C1(C)CC(=O)O (centres undefined) | 1.72% | – | –
CCOc1ccc(NC(=S)N2CCC(C(O)(c3ccccc3)c3ccccc3)CC2)cc1 | -3% | – | –
COc1ccc(/C=C/C(=O)O[C@@H]2[C@@H](O)[C@@H](O)[C@H](O[C@@H]3C=C(CO)[C@H]4[C@H](O[C@@H]5O[C@H](CO)[C@@H](O)[C@H](O)[C@H]5O)OC=C[C@H]43)O[C@H]2C)cc1O | 0.875% | – | –
COc1ccc(-c2ccc(-c3cn(C(=O)N4CCCCC4c4ccccc4)nn3)cc2)cc1 (centres undefined) | – | inactive | –
O=C1NC(Cc2c[nH]c3ccccc23)C(=O)NC1Cc1cnc[nH]1 (centres undefined) | – | inactive | –
C[C@@H]1CC[C@]2(C(=O)O[C@@H]3O[C@H](CO)[C@@H](O)[C@H](O)[C@H]3O)CC[C@]3(C)C(=CCC4[C@@]5(C)C[C@@H](O)[C@H](O)[C@](C)(C(=O)O)C5CC[C@]43C)[C@@H]2[C@]1(C)O (some centres undefined) | – | inactive | –
COC(=O)CCC(=O)OC[C@]1(C)CCC[C@@]2(C)C3CC[C@]4(C)C=CC3(CCC12)C4 (some centres undefined) | -4.15% | – | –
C[C@H]1CC[C@@H]2N(C1)C[C@@H]1[C@H]([C@@H](O)[C@H](O)[C@]3(O)[C@H]1C[C@@]14OC5(O)[C@@H](C[C@@H](O)[C@@H]31)[C@]4(C)CC[C@@H]5O)[C@]2(C)O | – | inactive | –
CC(=O)CC1CCC(C(C)C(=O)OCC(O)CO)O1 (centres undefined) | 2.08% | – | –
C[C@@H]1C[C@@H]2O[C@H]2/C=C\C=C\C(=O)Cc2c(Cl)c(O)cc(O)c2C(=O)O1 | – | – | 4530 nM (active)
Cc1nc(NC(=O)N2CCCC2C(N)=O)sc1-c1csc(C(C)(C)C)n1 (centres undefined) | -8.95% | – | –
CC1(C)CC[C@]2(C(=O)O[C@@H]3O[C@H](CO)[C@@H](O)[C@H](O)[C@H]3O)CC[C@]3(C)C(=CCC4[C@@]5(C)CC[C@H](O[C@@H]6O[C@H](C(=O)O)[C@@H](O)[C@H](O)[C@H]6O)C(C)(C)C5CC[C@]43C)C2C1 (some centres undefined) | 0.241% | – | –
